# Results reported in ChEMBL document CHEMBL3988442, “University of Dundee, Small-Polar-MMV Screening Library” (2021).
# Out of some 48,000 compounds screened, about 13,000 (27%) showed an effect of 50% or more. This is one part of the list.
# Tested on: Wolbachia pipientis
# Experiment: Anti-Wolbachia Cell-Based Screen
# Format: functional
# Parameters: scale not given: in the data most compounds retested in dose-response had high values
# Details: 5 µM
row,Compound,Percent Effect
1,Cc1ccc(CN2CCC3(CC2)CC(CC(=O)NC(C)C)CO3)s1.O=C(O)C(F)(F)F (configuration not stated),100.2%
2,O=C(O)C(F)(F)F.O=C1CC[C@H]2[C@H](CCN2C(=O)C2CCOCC2)N1Cc1ccncc1,25.13%
3,CNC(=O)[C@@H]1CC[C@@H]2[C@@H](CCN2Cc2cn(C)c3ccccc23)O1.O=C(O)C(F)(F)F,12.94%
4,COc1ccc(C)cc1S(=O)(=O)NCCC(O)c1ccccc1 (configuration not stated),-7.148%
5,CN(CC(=O)N1CCCC1c1noc(C2CC2)n1)C1CC1 (configuration not stated),-4.612%
6,COCCC(=O)N1CCN(CC2CC2)c2ccccc21,-5.529%
7,CCN1CCN(C(=O)c2ccc(OC)nn2)c2ccccc21,6.209%
8,CCOc1ccc(NC(=O)N(CCC#N)Cc2ccccn2)cc1F,-26.47%
9,O=C(NCc1ccc(N2CCCC2)nc1)N1CCc2sccc2C1,-1.896%
10,CC(C)(C)n1nnnc1CN(CCc1ccccc1)Cc1ccccc1,189.2%
11,CC(C)CN1CCC(NC(=O)NCCC(=O)NCc2ccccc2)CC1,-0.3399%
12,O=C1N(CC2CCC2)CCCC12CCN(S(=O)(=O)c1cccnc1)C2 (configuration not stated),16.59%
13,Cc1ccc(C(=O)NCCCN(C)S(C)(=O)=O)cc1-n1cccc1,108.6%
14,Cc1cc(CN(Cc2ccccc2)C(C)CN2CCOCC2)no1 (configuration not stated),-1.705%
15,O=C(C1CC1)N1CC[C@H]2[C@@H]1CCC(=O)N2c1ccccc1,23.82%
16,CC(c1nc(C2CC2)no1)N1CCN(Cc2ccccc2)CC1 (configuration not stated),7.857%
17,COCCC1(CNC(=O)NC2CCCN(C)C2)CC1 (configuration not stated),-18.26%
18,Cc1noc(C2CCCN(C(=O)c3cc(-c4ccccc4)on3)C2)n1 (configuration not stated),95.63%
19,Cn1cc(C(=O)NCc2cn3c(n2)CN(Cc2ccccn2)CC3)cn1.O=C(O)C(F)(F)F.O=C(O)C(F)(F)F,1.361%
20,CCN(C)c1ncnc2c1CCN(C(=O)c1cccn1C)CC2,-8.14%
21,O=C(Cc1ccsc1)N1CCCCC1c1ccn2ccnc2n1 (configuration not stated),73.59%
22,CC(=O)NCc1nnc2n1CCN(Cc1cccs1)C2.O=C(O)C(F)(F)F,-7.249%
23,O=c1ccc2c([nH]1)CCC(NCc1ccncc1)C2 (configuration not stated),106.2%

row,Compound,Percent Effect
1,COc1ccc(OC)c(C(O)CN2CCN(C3CCCC3)CC2)c1 (configuration not stated),3.384%
2,COc1ccc(OC)c2c(C)cc(N(C)CCO)nc12,-15.31%
3,COc1cccc(-c2cccc(N3CCC(N[C@@H]4CCOC4)CC3)c2)c1,68.86%
4,C1CC(CN2CCO[C@H]3[C@H](OCC4CC4)CC[C@@H]32)CCO1.O=C(O)C(F)(F)F,-2.542%
5,CCc1n[nH]c(C2CN(C(=O)c3ncoc3CC)CCO2)n1 (configuration not stated),97.1%
6,CCc1cc(CNC(=O)N2Cc3ccccc3N(C)CC2C)on1 (configuration not stated),12.48%
7,COC(=O)CC(c1ccc(OC)c(OC)c1)c1oc(C)cc(=O)c1O (configuration not stated),10.24%
8,Cn1cc(C(=O)N2CC[C@@]3(O)CCN(C4CCCCC4)C[C@H]3C2)cn1,-10.98%
9,COc1ccc(CSCC(O)CO)c(Cl)c1 (configuration not stated),-5.402%
10,CC(C)C(=O)N1CCC12CCCN(C(=O)c1ccccc1)C2 (configuration not stated),-15.79%
11,Cc1cnn(C2CCCN(C(=O)c3cc[nH]n3)C2)c1 (configuration not stated),-3.499%
12,CN(Cc1ccsc1)C(=O)c1ccc(C2CCCO2)s1 (configuration not stated),-3.526%
13,Cc1cc(CN(C)C(=O)NCc2ccnc(SC(C)(C)C)c2)no1,-6.174%
14,O=C1C(N2CCOC3(CCCC3)C2)CCN1C1CC1 (configuration not stated),15.83%
15,O=C(c1ccc2[nH]ccc2c1)N1CCn2cnc(COCC3CC3)c2C1,-3.31%
16,CC(C)n1cnc2ccc(NC(=O)CCCn3cccn3)cc2c1=O,106%
17,O=C(Nc1cccc(CNCc2cccs2)c1)C1CCCC1,0.6832%
18,COc1ccc(Br)cc1CCC(=O)N1CCCC1,-8.693%
19,CN(C)c1ccc(CNC(=O)Nc2ccc(S(=O)(=O)C(F)F)cc2)cc1,-8.512%
20,CC1CN(Cc2cnn(C)c2)CCN1c1ccc2nncn2n1 (configuration not stated),114.2%
21,CSCCC(=O)N1CC[C@@H](N2CCN(c3ccccc3F)CC2)[C@H](O)C1,-0.8189%
22,Cc1nc(-c2ccsc2)ccc1C(=O)N1CCn2c(C)nnc2C1,-2.134%
23,CCOC(C)c1nc(Cn2cc(C(=O)NC)ccc2=O)cs1 (configuration not stated),-7.956%

row,Compound,Percent Effect
1,Cc1ccc(C2CCCN(S(C)(=O)=O)C2)nc1 (configuration not stated),144.7%
2,O=C(COC1CCCCC1)Nc1ccn(CCc2ccncc2)n1,-1.367%
3,CC(=O)NCCNC(=O)Nc1cccc(Cl)c1SC(F)F,-0.5749%
4,COc1ccc(C(CO)NC(=O)Nc2cccc(C(C)=O)c2)cc1 (configuration not stated),-19.79%
5,O=C(NCCn1ccc(-c2ccccn2)n1)c1ccncc1,-7.154%
6,Cc1oncc1C(=O)N1CC2CC1(C(=O)NCc1ccco1)C2,-19.28%
7,Cc1nccn1CCCC(=O)N1CCC(Nc2cccnn2)CC1,11.87%
8,CCOCC1CN(Cc2ccc3c(c2)OCO3)Cc2ncn(C)c21 (configuration not stated),101.2%
9,Cn1ccnc1C1CCN(S(=O)(=O)c2ccc3oc(=O)[nH]c3c2)CC1,-28.87%
10,CN1CCC(N2CCOC[C@H]2c2nc(C(C)(C)C)c[nH]2)CC1,-19.67%
11,Cc1c(C(=O)OCC2CC(=O)N(c3ccccc3)C2)cnn1C(C)C (configuration not stated),4.999%
12,CS(=O)(=O)N1CCCC12CCCN(S(=O)(=O)c1cccc(F)c1)C2 (configuration not stated),85.55%
13,COC(=O)c1cc(CN2CCC(c3noc(C)n3)CC2)c(C)s1,83.77%
14,CCC(O)CN(C)Cc1nnc2ccccn12 (configuration not stated),-1.119%
15,Cn1ncc2c(=O)[nH]c(CN3CCCC3Cc3ccc(F)cc3)nc21 (configuration not stated),116%
16,NC[C@H]1CC[C@H](C(NC(=O)C2CC2)c2ccccn2)CC1 (some centres not stated),117.5%
17,CC(C)c1cnc(CN(C)C2CCN(CCc3ccccn3)C2)o1 (configuration not stated),-3.925%
18,CCC(CN1CCCCC1)NC(=O)C1(c2cccc(F)c2)CC1.O=C(O)CC(O)(CC(=O)O)C(=O)O (configuration not stated),128.4%
19,O=C(NCCc1nc2ccccc2s1)c1coc(CN2CCOCC2)c1,-17.38%
20,O=C(c1nc(=O)[nH][nH]1)N1CCC2(CCCCC2)C1,-9.423%
21,O=C(Nc1ccccc1-c1cccs1)N1CCOCC1,-11.7%
